Results published in PubChem BioAssay.
Calls of active or inactive are those of the source.

How the values were obtained:
[1] = system: Plasmodium falciparum Sir2 (PF13_0152, Sir2A); assay: pfSir2 binders on small-molecule microarrays, primary screen, biochemical, small-molecule microarray, 635 nm fluorescence (AID 1098); conditions: small-molecule microarray binding, fluorescence 635 nm; higher = more signal;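 further: score merges spot fluorescence intensity with its signal-to-noise ratio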
[2] = small-molecule microarray binders of probe aDKK1, primary screen, biochemical, biotinylated probe, 635/667 nm fluorescence (AID 1099); conditions: higher = more signal;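 further: score merges 667nm spot fluorescence with signal to noise across triplicate slides; reference of the scale not given here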
[3] = small-molecule microarray binders of probe aCHRDL2, primary screen, biochemical, biotinylated probe, 635/667 nm fluorescence (AID 1100); conditions: higher = more signal
[4] = splicing luciferase reporter signal modulators, primary screen, spliceosome inhibition project, cell-based, HEK293, splice +/- reporter (AID 1101); conditions: luminescence, 24 h, higher = more signal, called active from +8 up or from −8 down;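 further: HEK293 cells carrying a splicing-competent luciferase reporter gene; test concentration not given here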
[5] = target: Fibroblast growth factor 10 (Homo sapiens) (UniProt O15520); assay: FGF10 binders on small-molecule microarrays, primary screen, biochemical, small-molecule microarray, 635 nm fluorescence (AID 1102); conditions: FGF10 binding, fluorescence 635 nm, higher = more signal
Fibroblast growth factor 10 (Homo sapiens), sequence (O15520 whole entry, looked up): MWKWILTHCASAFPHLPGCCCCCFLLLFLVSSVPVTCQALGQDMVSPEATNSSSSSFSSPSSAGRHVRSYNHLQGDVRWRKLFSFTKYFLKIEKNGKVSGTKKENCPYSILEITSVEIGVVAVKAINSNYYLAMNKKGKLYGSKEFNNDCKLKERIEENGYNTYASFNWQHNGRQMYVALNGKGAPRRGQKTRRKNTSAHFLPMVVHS

[6] = system: glycogen synthase kinase-3 (GSK3A per assay name; protocol says GSK3B); assay: GSK3 binders on small-molecule microarrays, primary screen, biochemical, small-molecule microarray, 635 nm fluorescence, GSK3A (AID 1103); conditions: small-molecule microarray binding, fluorescence 635 nm; higher = more signal; further: the record names both GSK3A and GSK3B
[7] = target: Epidermal growth factor receptor (Homo sapiens) (UniProt P00533); assay: EGFR binders on small-molecule microarrays, primary screen, biochemical, small-molecule microarray, 635 nm fluorescence (AID 1104); conditions: EGFR binding, higher = more signal;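 further: score merges 667 nm emission intensity with spot signal to noise over triplicate slides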
Epidermal growth factor receptor (Homo sapiens), sequence (P00533 whole entry, looked up): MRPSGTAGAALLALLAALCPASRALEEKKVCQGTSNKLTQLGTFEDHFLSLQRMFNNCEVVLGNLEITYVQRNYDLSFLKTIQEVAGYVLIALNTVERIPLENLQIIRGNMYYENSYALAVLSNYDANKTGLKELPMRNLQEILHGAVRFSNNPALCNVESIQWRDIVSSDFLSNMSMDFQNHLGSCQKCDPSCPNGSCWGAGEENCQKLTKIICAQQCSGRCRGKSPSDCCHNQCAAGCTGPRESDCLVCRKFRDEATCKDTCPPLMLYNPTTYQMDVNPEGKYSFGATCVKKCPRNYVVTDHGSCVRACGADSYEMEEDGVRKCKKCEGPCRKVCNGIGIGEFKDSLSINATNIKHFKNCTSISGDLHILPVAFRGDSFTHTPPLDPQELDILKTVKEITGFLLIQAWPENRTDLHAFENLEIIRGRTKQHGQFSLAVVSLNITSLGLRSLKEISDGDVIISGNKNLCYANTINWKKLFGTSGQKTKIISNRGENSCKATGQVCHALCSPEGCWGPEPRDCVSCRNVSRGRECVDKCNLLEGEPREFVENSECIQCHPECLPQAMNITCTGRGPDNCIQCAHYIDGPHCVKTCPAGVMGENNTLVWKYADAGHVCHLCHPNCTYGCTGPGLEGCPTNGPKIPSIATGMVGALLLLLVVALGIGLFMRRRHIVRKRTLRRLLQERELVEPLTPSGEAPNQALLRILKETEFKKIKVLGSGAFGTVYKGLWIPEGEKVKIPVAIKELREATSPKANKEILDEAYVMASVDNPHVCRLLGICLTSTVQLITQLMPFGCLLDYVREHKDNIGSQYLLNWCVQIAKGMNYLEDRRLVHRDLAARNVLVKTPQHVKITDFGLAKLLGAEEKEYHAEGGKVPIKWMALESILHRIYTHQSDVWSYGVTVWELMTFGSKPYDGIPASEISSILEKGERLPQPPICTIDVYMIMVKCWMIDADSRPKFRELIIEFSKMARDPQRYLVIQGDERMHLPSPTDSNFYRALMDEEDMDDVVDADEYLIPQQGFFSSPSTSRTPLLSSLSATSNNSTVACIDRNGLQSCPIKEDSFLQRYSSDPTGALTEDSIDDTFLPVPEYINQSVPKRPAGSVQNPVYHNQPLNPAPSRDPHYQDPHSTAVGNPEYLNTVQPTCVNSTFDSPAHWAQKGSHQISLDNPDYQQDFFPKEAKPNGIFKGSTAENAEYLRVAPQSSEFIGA

[8] = target: Follistatin-related protein 3 (Homo sapiens) (UniProt O95633); assay: FSTL3 binders on small-molecule microarrays, primary screen, biochemical, small-molecule microarray, 635 nm fluorescence (AID 1105); conditions: FSTL3 binding, higher = more signal;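 further: score merges emission near 667 nm and signal to noise per printed spot across three slides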
Follistatin-related protein 3 (Homo sapiens), sequence (O95633 whole entry, looked up): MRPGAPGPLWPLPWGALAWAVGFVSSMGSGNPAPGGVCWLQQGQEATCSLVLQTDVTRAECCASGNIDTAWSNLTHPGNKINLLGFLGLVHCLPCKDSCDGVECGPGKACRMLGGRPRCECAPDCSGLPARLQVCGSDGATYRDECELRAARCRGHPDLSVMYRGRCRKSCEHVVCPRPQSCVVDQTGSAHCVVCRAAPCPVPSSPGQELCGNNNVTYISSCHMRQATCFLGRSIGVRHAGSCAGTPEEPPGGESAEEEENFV

[9] = target: Dickkopf-related protein 1 (Homo sapiens) (UniProt O94907); assay: DKK1 binders on small-molecule microarrays, primary screen, biochemical, small-molecule microarray, 635 nm fluorescence scan (AID 1106); conditions: DKK1 binding, higher = more signal;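 further: score merges emission near 667 nm with signal to noise over three replicate slides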
Dickkopf-related protein 1 (Homo sapiens), sequence (O94907 whole entry, looked up): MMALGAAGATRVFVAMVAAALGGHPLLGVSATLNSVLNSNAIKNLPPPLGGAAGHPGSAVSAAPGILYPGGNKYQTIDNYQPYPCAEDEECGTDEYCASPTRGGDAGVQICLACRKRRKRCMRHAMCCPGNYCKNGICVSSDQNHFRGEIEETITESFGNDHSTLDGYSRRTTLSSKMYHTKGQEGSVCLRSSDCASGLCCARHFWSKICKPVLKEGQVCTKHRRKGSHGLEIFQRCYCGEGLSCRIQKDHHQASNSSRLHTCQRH

[10] = system: Inhibin beta A chain (activin A); assay: INHBA (activin A) binders on microarrays, primary screen, biochemical, small-molecule microarray, 635 nm fluorescence scan (AID 1107); conditions: small-molecule microarray binding, higher = more signal;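 further: mouse activin A protein probed at 4.33 µg/mL on printed slides; score merges bound-protein fluorescence near 667 nm with spot signal-to-noise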

SMILES | composite z-score [1] | composite z-score [2] | composite z-score [3] | z-score [4] | composite z-score [5] | composite z-score [6] | composite z-score [7] | composite z-score [8] | composite z-score [9] | composite z-score [10]
COc1cc2c(cc1OC)CN(C(=O)[C@@H]1[C@H]3C(=O)O[C@H](c4ccccc4)[C@H](c4ccccc4)N3[C@H](c3ccc(OCCO)cc3)[C@@]13C(=O)Nc1ccc(C#CC4(O)CCCCCC4)cc13)CC2 | 1.21 | 0.7 | -0.386 | -1.38 (inactive) | 1.47 | 1.3 | 0.741 | 1.11 | 0.698 | 0.282
CN(C)CCCNC(=O)[C@@]1(c2ccc([N+](=O)[O-])cc2)CC(=O)N(CC23CC4CC(CC(C4)C2)C3)[C@@H]1c1ccc(CO)cc1I | 1.59 | -0.0761 | 0.407 | -0.854 (inactive) | 0.879 | 0.556 | 0.555 | 1.34 | 1.08 | 0.0974
COC(=O)[C@@]1(Cc2ccc(OC)cc2)[C@@H]2C(=CC(=O)[C@H]2CC(=O)C(=O)N(C)C)CN1C(=O)c1ccccc1 | 0.86 | 1.22 | 1.09 | -2.59 (inactive) | 0.945 | 1.07 | -0.208 | 1.03 | -0.568 | 0.928
CN1C(=O)C2C=CC(C(O)c3cccc4ccccc34)N(N3CCCCC3)C2C1=O (stereo not given) | 1.52 | 1.11 | 1.21 | 1.81 (inactive) | 0.595 | 1.31 | 0.396 | 1.09 | 0.353 | 0.784
Cc1ccc(S[C@]2(C(=O)NCCCN(C)C)CC(=O)N(C3CCCCC3)[C@@H]2c2ccc(CO)cc2)cc1 | -0.0346 | 0.348 | 0.893 | 0.104 (inactive) | -0.89 | -0.464 | -0.674 | -0.811 | -0.774 | 0.83
CCOC(=O)C[C@H]1[C@H](OC(=O)c2cc3ccccc3oc2=O)[C@@H](NC(=O)c2ccc(-c3ccccc3)cc2)c2cc(OCCCO)ccc2N1C(=O)c1ccc2ccccc2n1 | 0.853 | -0.183 | -0.386 | -0.338 (inactive) | 0.93 | 1.01 | 0.622 | 1.06 | 0.45 | 0.379
CCOC(=O)C[C@H]1[C@H](OC(=O)Cc2ccc3c(c2)OCO3)[C@@H](NC(=O)CC(C)C)c2cc(OCCCO)ccc2N1C(=O)Cc1ccc(OC)cc1 | -0.25 | -0.283 | -0.0563 | -1.86 (inactive) | 0.139 | 0.0308 | -0.0638 | -0.0495 | 0.0009 | 0.26
CC(C)C[C@@H]1NC(=O)[C@@H]2C[C@H](C(=O)NCCCCN(C)C)[C@H](c3cccc(OCCO)c3)N2C1=O | 1.66 | -0.224 | 0.0176 | -0.464 (inactive) | -0.272 | -1.24 | -0.0053 | -0.135 | 0.212 | 0.266
Cc1ccc(S[C@]2(C(=O)NCC(F)(F)F)CC(=O)N(C3CCCCC3)[C@@H]2c2ccc(CO)cc2I)cc1 | 0.894 | 0.119 | 0.408 | -0.635 (inactive) | 0.919 | 1.24 | 0.395 | 0.914 | 0.133 | 0.469
O=C(CS)NCCCCCCNC(=O)[C@H]1C[C@H]2C(=O)N[C@@H](Cc3ccccc3)C(=O)N2[C@H]1c1ccc(O)cc1 | 1.67 | -0.249 | -0.0488 | -0.239 (inactive) | 1.39 | 0.992 | 0.0478 | 0.333 | 0.75 | -0.95
[N-]=[N+]=Nc1ccccc1[C@@H]1OC(c2ccc(OCCCO)cc2)=N[C@]1(Cc1ccccc1)C(=O)NCC(O)CO (stereo not given in full) | 1.08 | 1.33 | 1.4 | -1.37 (inactive) | 0.915 | -0.216 | -0.433 | 0.18 | -0.647 | 1.09
O=C1O[C@H](c2ccccc2)[C@H](c2ccccc2)N2[C@H]1[C@@H](C(=O)N1CCN(c3ncccn3)CC1)[C@]1(C(=O)Nc3ccc(C#CC4(O)CCCCCC4)cc31)[C@H]2c1ccc(OCCO)cc1 | 1.82 | 0.695 | 0.731 | -0.604 (inactive) | 1.45 | 1.33 | 1.38 | 1.21 | 1.42 | 0.86
O=C1OCCC/C=C\[C@H]2OC34C=CCN(CCN5CCOCC5)C(=O)[C@H]3N(CCCCCCO)C(=O)[C@@H]4C12 (stereo not given in full) | 1.16 | -0.0117 | -0.0021 | -1.4 (inactive) | -0.145 | 0.229 | -0.684 | -0.0634 | -0.528 | 1.41
COCCOC(=O)N1C(=O)[C@@]2(c3cc(C#Cc4ccc(OC)cc4)ccc31)[C@H](C(=O)Nc1nc3ccccc3s1)[C@H]1C(=O)O[C@H](c3ccccc3)[C@H](c3ccccc3)N1[C@@H]2c1ccc(OCCO)cc1 | 0.557 | -0.135 | -0.571 | -0.653 (inactive) | 1.37 | 1.28 | 0.654 | 1.38 | 0.901 | 0.0865
C#CCN([C@@H](Cc1ccc(O)cc1)C(=O)OC)[C@@H](/C=C/C1CC1)[C@H](O)Cc1ccccc1 | -0.189 | -0.236 | -0.26 | 0.25 (inactive) | -0.251 | -0.689 | -0.0832 | 0.122 | 0.103 | 0.644
C=C(COC)C(=O)CC[C@@H](OC(=O)c1cccnc1)c1ccc(OCCO)cc1 | 0.872 | 0.131 | 0.423 | -0.853 (inactive) | 1.55 | 0.328 | 0.338 | 0.847 | 0.922 | 1.26

SMILES | composite z-score [1] | composite z-score [2] | composite z-score [3] | z-score [4] | composite z-score [5] | composite z-score [6] | composite z-score [7] | composite z-score [8] | composite z-score [9] | composite z-score [10]
Cc1cc(C)c(C(O)C2C=CC3C(=O)NC(=O)C3N2Nc2ccc(Cl)cc2Cl)c(C)c1 (stereo not given) | 0.651 | 0.639 | 1.2 | 0.465 (inactive) | 0.871 | 0.753 | 0.253 | 0.95 | -0.0057 | 1.31
CCOC(=O)C[C@H]1[C@H](OC(=O)c2cc3ccccc3oc2=O)[C@@H](NC(=O)Cc2ccc(OC)cc2)c2cc(OCCCO)ccc2N1C(=O)c1ccc2ccccc2n1 | 0.195 | 0.0588 | -0.335 | 0.126 (inactive) | 1.28 | 0.372 | 0.409 | 0.889 | 0.578 | 0.155
COC(=O)c1c2oc(c1C(=O)OC)C(=O)N(C)Cc1cn(nn1)C[C@H](Cc1ccccc1)NC(=O)N[C@H](CO)CC2 | -0.595 | -0.349 | -0.264 | 0.322 (inactive) | -0.591 | -0.94 | -0.694 | -0.269 | -0.316 | -0.0248
COC(=O)[C@H](Cc1ccccc1)N1CC(/C=C/C2CC2)=C[C@H]1[C@H](O)Cc1ccccc1 | 0.728 | -0.0559 | -0.165 | 20.9 (active) | 0.697 | 0.368 | 0.237 | 0.702 | 0.734 | 0.597
COc1ccc([Si](C)(C)[C@@H]2[C@@H](CC(=O)N(CCO)Cc3ccccc3)O[C@]3(C(=O)N(Cc4cccc(N5CCOC5=O)c4)c4ccccc43)[C@H]2C)cc1 | 1.07 | -0.178 | -0.29 | -0.244 (inactive) | 0.386 | 0.688 | 0.41 | 0.468 | 0.291 | 0.523
COC(=O)Cn1c(C(=O)N(C)C)cc2c1C[C@H]1CN(C(=O)c3ccccc3)[C@@](Cc3ccc(F)cc3)(C(=O)OC)[C@@H]21 | 0.441 | 0.903 | 0.823 | -0.233 (inactive) | 1.33 | -0.367 | 0.404 | 0.139 | -0.0283 | 0.65
C=CCNC(=O)[C@H]1[C@@H]2C(=O)O[C@@H](c3ccccc3)[C@@H](c3ccccc3)N2[C@@H](c2ccc(O)cc2)[C@]12C(=O)Nc1ccc(C#CC3(O)CCCCCC3)cc12 | 1.38 | 0.0898 | 0.105 | 0.558 (inactive) | 0.155 | 0.373 | -0.612 | -0.0182 | 0.0926 | 0.697
O=c1n(-c2ccccc2)c(=O)n2n1CC(COc1ccccc1)=C([C@H](O)CCc1ccccc1)[C@@H]2CO | -0.0946 | -0.342 | -0.313 | -1.54 (inactive) | 0.692 | -0.0688 | 0.0867 | 0.0711 | 0.291 | 1.03
COC(=O)CCCCCCC(=O)Nc1ccc(NC(=O)CCCC[P+](c2ccccc2)(c2ccccc2)c2ccccc2)cc1 | 0.5 | -0.238 | -0.842 | -0.186 (inactive) | 1.38 | 0.686 | 0.758 | 0.955 | 1.16 | 0.59
COCCCNC(=O)[C@@]1(Cc2ccccc2N=[N+]=[N-])COC(c2ccc(OCCCO)cc2)=N1 | 0.955 | 0.516 | 1.17 | 0.989 (inactive) | 0.475 | -0.331 | -0.027 | -0.121 | -0.599 | 1.61
COc1ccc(C(O)C2C=CC3C(=O)N(c4ccccc4)C(=O)C3N2Nc2ccc([N+](=O)[O-])cc2)cc1 (stereo not given) | 1.43 | 1.37 | 1.23 | 0.304 (inactive) | 0.774 | 0.998 | 0.0207 | 0.952 | -0.655 | 0.918
COc1ccc(CN(C2=CC[C@@]3(C(N)=O)C(=O)C(Cl)=C(Cl)C(=O)[C@@]3(C#N)C2)S(=O)(=O)c2ccc(Br)cc2)cc1 | -0.201 | 0.661 | 0.84 | -2.69 (inactive) | 0.0024 | -0.139 | -0.733 | -0.0224 | -1.28 | 1.03
C=CCC(OC(C)=O)[C@@H]1[C@@H](N(Cc2cc3ccccc3o2)C(=O)c2ccc(-c3ccccc3)cc2)c2cc(OCCCO)ccc2N1C(=O)c1ccc2ccccc2c1 (stereo not given in full) | 0.187 | -0.106 | 0.285 | 0.416 (inactive) | 0.132 | 0.289 | -0.0546 | 0.674 | 0.227 | 1.02
COc1ccccc1CN1C(=O)c2ccccc2[C@](Cc2ccccc2I)(C(=O)NCC(F)(F)F)[C@@H]1c1ccc(CO)cc1 | 1.31 | 0.984 | 0.854 | 0.377 (inactive) | 0.7 | 1.29 | -0.24 | 1.1 | -0.532 | 0.513
CC(=O)NCCCC[C@@H]1NC(=O)[C@H]2C[C@@H](C(=O)NCCCC[N+](C)(C)C)[C@@H](c3cccc(OCCO)c3)N2C1=O | 0.0726 | 0.186 | -0.201 | -0.307 (inactive) | 1.37 | 0.536 | 1.17 | 1.54 | 1.83 | -0.416
